# According to PubChem BioAssay (EPA / NIEHS):
# Records with an inconclusive call do not appear. The source made the active and inactive calls. Rule for the calls: active = hit-call score of the fitted dose curve at least 0.9, where 1 is the maximum; inconclusive = response in the unintended direction; inactive = score below 0.9.
# Target: rabbit Imidazoline 2 Central (I2C), CKB (gene 100009085) (UniProt P00567)
# Assay: NVS_ENZ_rabI2C: NovaScreen (NVS) Enzymatic Assay for rabbit Imidazoline 2 Central (I2C) (AID 2283228)
# How it was run: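 Rabbit brain membranes, cell-free; readout by filter-based scintillation counting 1.5 hours after dosing, loss of signal vs DMSO. Initial duplicate test at 25 uM, then concentration-response with 50 uM top concentration.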
# rabbit Imidazoline 2 Central (I2C), CKB (gene 100009085), sequence (P00567 whole entry, looked up): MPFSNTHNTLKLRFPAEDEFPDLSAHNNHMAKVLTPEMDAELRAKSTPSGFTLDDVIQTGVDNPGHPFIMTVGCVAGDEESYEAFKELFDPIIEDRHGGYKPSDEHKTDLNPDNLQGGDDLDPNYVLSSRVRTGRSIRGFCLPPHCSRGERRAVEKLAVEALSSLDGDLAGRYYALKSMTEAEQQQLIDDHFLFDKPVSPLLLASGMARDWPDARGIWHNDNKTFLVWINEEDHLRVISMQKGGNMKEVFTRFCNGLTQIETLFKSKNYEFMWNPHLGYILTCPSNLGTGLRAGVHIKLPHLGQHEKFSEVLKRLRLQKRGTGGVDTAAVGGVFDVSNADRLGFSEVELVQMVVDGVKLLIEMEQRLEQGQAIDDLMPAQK
row,SMILES,outcome
1,O=C(N[C@@H](Cc1ccccc1)[C@@H](O)C(=O)N1C[C@@H](O)[C@@H](O)C1)c1cc2cc(Cl)ccc2[nH]1,inactive
2,NC(=O)Cn1c(=O)cc(CCN2CCN(c3nccc4sccc34)CC2)c2ccc(F)cc21,inactive
3,Nc1ccccc1N,inactive
4,CCOc1ccc2c(c1)C(C)=CC(C)(C)N2,inactive

# Target: human Vascular Endothelial Growth Factor Receptor 2 (VEGFR2), KDR (gene 3791) (UniProt P35968)
# Sequence (P35968 whole entry, looked up): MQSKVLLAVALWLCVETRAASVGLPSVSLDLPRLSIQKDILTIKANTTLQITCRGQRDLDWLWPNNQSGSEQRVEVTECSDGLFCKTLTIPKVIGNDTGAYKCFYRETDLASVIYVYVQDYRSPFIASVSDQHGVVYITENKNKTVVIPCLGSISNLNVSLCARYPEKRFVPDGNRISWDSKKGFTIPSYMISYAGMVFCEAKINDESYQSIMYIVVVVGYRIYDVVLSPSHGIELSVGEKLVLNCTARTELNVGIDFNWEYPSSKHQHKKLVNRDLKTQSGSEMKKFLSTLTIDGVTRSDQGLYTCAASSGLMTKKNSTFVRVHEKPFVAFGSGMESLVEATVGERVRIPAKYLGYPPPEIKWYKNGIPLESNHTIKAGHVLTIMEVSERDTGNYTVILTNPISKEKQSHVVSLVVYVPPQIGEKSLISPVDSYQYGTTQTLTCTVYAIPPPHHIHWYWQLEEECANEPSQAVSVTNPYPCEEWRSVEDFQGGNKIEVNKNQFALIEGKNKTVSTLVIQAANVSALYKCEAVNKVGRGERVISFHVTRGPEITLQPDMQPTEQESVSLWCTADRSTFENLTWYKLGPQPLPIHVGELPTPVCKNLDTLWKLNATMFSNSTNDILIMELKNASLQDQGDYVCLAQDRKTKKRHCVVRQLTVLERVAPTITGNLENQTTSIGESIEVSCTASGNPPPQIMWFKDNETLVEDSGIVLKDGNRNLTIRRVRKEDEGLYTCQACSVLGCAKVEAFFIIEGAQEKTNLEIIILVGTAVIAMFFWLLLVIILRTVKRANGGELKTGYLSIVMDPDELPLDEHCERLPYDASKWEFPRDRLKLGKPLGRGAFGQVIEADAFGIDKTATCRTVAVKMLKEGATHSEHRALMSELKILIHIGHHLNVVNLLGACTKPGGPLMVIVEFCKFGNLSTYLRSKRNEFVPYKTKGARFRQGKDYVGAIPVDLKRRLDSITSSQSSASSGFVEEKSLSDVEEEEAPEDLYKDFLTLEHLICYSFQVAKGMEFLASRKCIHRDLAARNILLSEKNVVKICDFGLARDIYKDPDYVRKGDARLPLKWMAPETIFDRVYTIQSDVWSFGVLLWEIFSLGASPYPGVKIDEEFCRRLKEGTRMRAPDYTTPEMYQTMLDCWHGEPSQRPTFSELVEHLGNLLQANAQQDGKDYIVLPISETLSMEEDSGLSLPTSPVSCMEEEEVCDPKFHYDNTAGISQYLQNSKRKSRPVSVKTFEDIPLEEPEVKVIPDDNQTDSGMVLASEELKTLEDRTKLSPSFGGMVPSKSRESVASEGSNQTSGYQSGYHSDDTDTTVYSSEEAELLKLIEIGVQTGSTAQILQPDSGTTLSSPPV
# Assay: NVS_ENZ_hVEGFR2: NovaScreen (NVS) Enzymatic Assay for human Vascular Endothelial Growth Factor Receptor 2 (VEGFR2) (AID 2283230)
# How it was run: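 Cell-free recombinant VEGFR2 kinase, fluorescent substrate with electrophoretic mobility-shift separation; read 1 h after dosing. Screened at 25 uM in duplicate, hits to concentration-response up to 50 uM; loss-of-signal versus DMSO.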
row,SMILES,outcome
1,CC(C)(C)c1cc(O)c(C(C)(C)C)cc1O,inactive
2,CN[C@H]1CC[C@@H](c2ccc(Cl)c(Cl)c2)c2ccc(S(N)(=O)=O)cc21,inactive
3,CCCCCCCCCCCCCO,inactive
4,O=c1[nH]cc(F)c(=O)[nH]1,inactive
5,CCCCCCOCCO,inactive

# Target: sheep Cyclooxygenase-2 (Cox2), PTGS2 (gene 443460) (UniProt P79208)
# Sequence (P79208 whole entry, looked up): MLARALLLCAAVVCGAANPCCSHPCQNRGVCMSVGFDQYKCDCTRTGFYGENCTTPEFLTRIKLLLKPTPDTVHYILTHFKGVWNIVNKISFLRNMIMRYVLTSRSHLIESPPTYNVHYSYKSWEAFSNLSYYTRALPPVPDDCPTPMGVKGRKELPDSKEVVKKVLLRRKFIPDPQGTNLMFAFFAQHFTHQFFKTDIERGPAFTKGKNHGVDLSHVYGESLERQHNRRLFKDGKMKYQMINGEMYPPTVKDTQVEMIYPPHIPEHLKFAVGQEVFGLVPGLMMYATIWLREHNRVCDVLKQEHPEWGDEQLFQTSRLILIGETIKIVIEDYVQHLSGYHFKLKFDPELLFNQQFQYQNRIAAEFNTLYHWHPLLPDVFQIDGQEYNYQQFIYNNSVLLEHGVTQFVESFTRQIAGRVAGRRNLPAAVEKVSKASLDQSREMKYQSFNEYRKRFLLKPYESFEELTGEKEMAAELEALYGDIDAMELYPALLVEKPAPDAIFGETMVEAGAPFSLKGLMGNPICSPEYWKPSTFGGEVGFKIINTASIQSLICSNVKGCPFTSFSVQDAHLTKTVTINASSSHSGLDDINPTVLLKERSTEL
# Assay: NVS_ENZ_oCOX2: NovaScreen (NVS) Enzymatic Assay for sheep Cyclooxygenase-2 (Cox2) (AID 2283231)
# How it was run: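 Compounds were first run at 25 uM in duplicate against tissue-extracted ovine COX-2; those passing a preset inhibition threshold went to singleton concentration-response testing with a 50 uM maximum. Read-out: absorbance at 0.66 hour.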
SMILES,AC50,outcome
CCOC(=O)C(C)(C)Oc1ccc(Cl)cc1,8.26 µM (active),–
C=CCc1ccc(O)c(OC)c1,15.7 µM (active),–
CCCCN(CCCC)CCCC,–,inactive
Nc1ccccc1N,14.9 µM (active),–
CC(=O)OC/C=C(\C)CCC=C(C)C,9.67 µM (active),–
CC(=O)Oc1ccccc1C(=O)O,–,inactive

# Target: rat Constitutive Nitric Oxide Synthase (CNOS), Nos1 (gene 24598) (UniProt P29476)
# Sequence (P29476 whole entry, looked up): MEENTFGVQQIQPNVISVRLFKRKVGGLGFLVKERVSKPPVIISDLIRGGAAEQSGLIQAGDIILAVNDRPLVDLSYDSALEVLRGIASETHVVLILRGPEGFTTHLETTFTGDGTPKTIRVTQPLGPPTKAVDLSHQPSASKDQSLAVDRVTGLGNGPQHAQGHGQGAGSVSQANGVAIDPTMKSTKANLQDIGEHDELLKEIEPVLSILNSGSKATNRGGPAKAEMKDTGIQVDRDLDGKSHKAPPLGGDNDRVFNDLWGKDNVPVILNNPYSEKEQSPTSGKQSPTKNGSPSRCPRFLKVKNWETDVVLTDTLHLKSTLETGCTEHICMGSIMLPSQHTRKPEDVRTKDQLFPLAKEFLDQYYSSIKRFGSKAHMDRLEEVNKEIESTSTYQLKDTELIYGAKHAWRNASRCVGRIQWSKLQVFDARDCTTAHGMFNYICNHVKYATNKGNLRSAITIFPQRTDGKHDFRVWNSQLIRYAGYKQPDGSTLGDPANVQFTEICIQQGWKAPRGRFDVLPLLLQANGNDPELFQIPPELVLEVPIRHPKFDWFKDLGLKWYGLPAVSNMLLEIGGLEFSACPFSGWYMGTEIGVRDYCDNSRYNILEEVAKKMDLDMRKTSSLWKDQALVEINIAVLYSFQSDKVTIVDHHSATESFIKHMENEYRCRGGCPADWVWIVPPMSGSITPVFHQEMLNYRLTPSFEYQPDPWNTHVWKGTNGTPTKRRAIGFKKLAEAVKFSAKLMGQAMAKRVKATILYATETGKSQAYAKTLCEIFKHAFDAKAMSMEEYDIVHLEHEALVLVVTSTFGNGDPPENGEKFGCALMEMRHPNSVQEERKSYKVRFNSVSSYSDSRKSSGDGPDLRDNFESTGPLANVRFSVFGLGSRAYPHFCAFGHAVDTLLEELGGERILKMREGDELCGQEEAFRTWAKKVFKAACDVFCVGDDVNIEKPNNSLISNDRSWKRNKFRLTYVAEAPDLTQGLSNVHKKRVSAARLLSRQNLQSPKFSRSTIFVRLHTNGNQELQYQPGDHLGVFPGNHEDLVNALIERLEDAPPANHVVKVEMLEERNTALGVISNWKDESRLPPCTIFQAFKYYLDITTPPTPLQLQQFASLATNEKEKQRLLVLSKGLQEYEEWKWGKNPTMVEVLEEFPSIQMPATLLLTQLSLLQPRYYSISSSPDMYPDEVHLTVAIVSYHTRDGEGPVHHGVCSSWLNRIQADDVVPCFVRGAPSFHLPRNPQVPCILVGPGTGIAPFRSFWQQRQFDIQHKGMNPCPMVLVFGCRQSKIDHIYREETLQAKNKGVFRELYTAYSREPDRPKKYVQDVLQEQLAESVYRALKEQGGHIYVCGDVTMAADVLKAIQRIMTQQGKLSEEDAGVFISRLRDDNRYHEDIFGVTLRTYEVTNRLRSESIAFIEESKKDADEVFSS
# Assay: NVS_ENZ_rCNOS: NovaScreen (NVS) Enzymatic Assay for rat Constitutive Nitric Oxide Synthase (CNOS) (AID 2283236)
# How it was run: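 Enzyme activity in rat brain membrane preparation, read 1 h after dosing by filter-based radiometric scintillation counting. Primary screen in duplicate at 25 uM; actives (e.g., ≥30% inhibition) then run in concentration-response up to 50 uM.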
SMILES,outcome,AC50
Nc1ccc2c(c1)C(=O)c1ccccc1C2=O,inactive,–
COc1cc(C=O)ccc1O,inactive,–
COc1ccc(C)cc1N,–,7.8 µM (active)
COc1cc(S(=O)(=O)O)c(C)cc1N=Nc1c(O)ccc2cc(S(=O)(=O)O)ccc12,inactive,–
Cc1cc(=O)[nH]c(=S)[nH]1,–,6.64 µM (active)
CCCCC(CC)COC(=O)CC(C(=O)OCC(CC)CCCC)S(=O)(=O)O (stereo not given),inactive,–
CCOc1ccc2c(c1)C(C)=CC(C)(C)N2,inactive,–

# Target: sheep Cyclooxygenase-1 (Cox1), PTGS1 (gene 443551) (UniProt P05979)
# Sequence (P05979 whole entry, looked up): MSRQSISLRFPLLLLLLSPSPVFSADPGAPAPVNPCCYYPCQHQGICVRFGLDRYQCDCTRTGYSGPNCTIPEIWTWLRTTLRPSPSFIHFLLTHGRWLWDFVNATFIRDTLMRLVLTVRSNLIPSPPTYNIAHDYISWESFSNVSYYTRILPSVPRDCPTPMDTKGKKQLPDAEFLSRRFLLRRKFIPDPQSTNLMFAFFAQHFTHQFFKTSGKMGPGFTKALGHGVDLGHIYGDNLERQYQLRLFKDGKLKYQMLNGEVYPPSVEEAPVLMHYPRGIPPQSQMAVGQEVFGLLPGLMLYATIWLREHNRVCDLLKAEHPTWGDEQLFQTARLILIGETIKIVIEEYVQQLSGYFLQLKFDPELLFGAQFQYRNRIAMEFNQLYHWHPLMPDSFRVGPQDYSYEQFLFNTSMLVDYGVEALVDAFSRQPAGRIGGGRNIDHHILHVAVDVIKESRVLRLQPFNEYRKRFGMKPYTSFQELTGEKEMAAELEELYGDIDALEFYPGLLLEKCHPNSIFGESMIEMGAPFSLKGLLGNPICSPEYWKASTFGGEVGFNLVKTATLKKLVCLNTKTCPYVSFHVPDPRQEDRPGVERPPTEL
# Assay: NVS_ENZ_oCOX1: NovaScreen (NVS) Enzymatic Assay for sheep Cyclooxygenase-1 (Cox1) (AID 2283239);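 note: actives reduce cyclooxygenase activity so potencies are for inhibitors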
# How it was run: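 Colorimetric enzyme readout using sheep seminal-vesicle cyclooxygenase-1, measured 0.66 h post-dosing. Single-concentration duplicates at 25 uM first, then concentration series for actives, with DMSO as baseline and plate controls.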
SMILES,outcome,AC50
CCOC(=O)C(C)(C)Oc1ccc(Cl)cc1,inactive,–
Nc1ccccc1N,inactive,–
CC(=O)OC/C=C(\C)CCC=C(C)C,–,8.78 µM (active)
CC(=O)Oc1ccccc1C(=O)O,inactive,–
Cc1ccc(Cl)cc1,inactive,–
Nc1nc(N)c2nc(CNc3ccc(C(=O)N[C@@H](CCC(=O)O)C(=O)O)cc3)cnc2n1,–,1.66 µM (active)
COc1ccc(C)cc1N,–,10.7 µM (active)
CCCCCCC(=O)OCC,inactive,–
CC=Cc1ccc(O)c(OC)c1,inactive,–
CCCCC(CC)COC(=O)CC(C(=O)OCC(CC)CCCC)S(=O)(=O)O (stereo not given),–,6.53 µM (active)
O=[N+]([O-])C(CO)(CO)CO,inactive,–

# Target: Adenosine receptor A1 (Bos taurus) (UniProt P28190)
# Sequence (P28190 whole entry, looked up): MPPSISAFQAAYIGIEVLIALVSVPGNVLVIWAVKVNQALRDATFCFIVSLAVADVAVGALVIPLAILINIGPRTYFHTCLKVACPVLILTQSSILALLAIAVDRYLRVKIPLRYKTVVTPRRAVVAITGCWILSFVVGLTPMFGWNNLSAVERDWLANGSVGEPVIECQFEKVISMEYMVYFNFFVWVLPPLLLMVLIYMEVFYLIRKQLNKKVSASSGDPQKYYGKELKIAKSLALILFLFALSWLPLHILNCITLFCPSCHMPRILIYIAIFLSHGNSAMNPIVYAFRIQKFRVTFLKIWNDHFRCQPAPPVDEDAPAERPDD
# Assay: NVS_GPCR_bAdoR_NonSelective: NovaScreen (NVS) G Protein-Coupled Receptor Assay for bovine Adenosine Receptor (AdoR), Non-selective Binding (AID 2283244)
# How it was run: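 Bovine striatal membranes, radioligand displacement binding, 1 h after dosing, filter-based scintillation counting. Screened in duplicate at 25 uM, then concentration-response up to 50 uM; loss of specific binding relative to DMSO.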
SMILES,AC50,outcome
O=c1c(O)c(-c2ccc(O)c(O)c2)oc2cc(O)cc(O)c12,0.89 µM (active),–
Nc1ccccc1N,9.16 µM (active),–
Nc1ccc2c(c1)C(=O)c1ccccc1C2=O,25 µM (active),–
COc1cc(S(=O)(=O)O)c(C)cc1N=Nc1c(O)ccc2cc(S(=O)(=O)O)ccc12,–,inactive
Cc1ccc(N(C)C)cc1,–,inactive
Oc1ccc2ccccc2c1N=Nc1ccccc1,25 µM (active),–

# System: not listed separately
# Assay: NVS_GPCR_bNPY_NonSelective: NovaScreen (NVS) G Protein-Coupled Receptor Assay for bovine Neuropeptide Y (NPY) Receptor, Non-selective Binding (AID 2283245)
# Experimental: (§1) NVS_GPCR_bNPY_NonSelective is a biochemical, single-readout assay that uses extracted gene-proteins from Bovine hippocampal membranes in a tissue-based cell-free assay. Measurements were taken 1 hour after chemical dosing in a 96-well plate.NVS_GPCR_bNPY_NonSelective is one of one assay component(s) measured or calculated from the NVS_GPCR_bNPY_NonSelective assay. It is designed to make measurements of radioligand binding, a form of binding reporter, as detected with scintillation counting signals by Filter-based radiodetection technology.Data from the assay component NVS_GPCR_bNPY_NonSelective was analyzed into 1 assay endpoint. This assay endpoint, NVS_GPCR_bNPY_NonSelective, was analyzed in the positive analysis fitting direction relative to DMSO as the negative control and baseline of activity. Using a type of binding reporter, loss-of-signal activity can be used to understand changes in the binding as they relate to the gene NPY. Furthermore, this assay endpoint can be referred to as a primary readout, because the performed assay has only produced 1 assay endpoint. To generalize the intended target to other relatable targets, this assay endpoint is annotated to the gpcr intended target family, where the subfamily is rhodopsin-like receptor.
# Binding assays used specific radioligands (tritiated, iodinated) with non-radioactive competitive displacement ligands in agonist or antagonist protocols (as indicated) and various reference compounds and inhibitors to titrate specific binding to receptors and transporters. Most enzyme assays (CYPs, kinases, phosphatases, proteases, HDACs) used recombinant protein and specific substrates (fluorescence mostly, some colorimetric and radioactive) and inhibitors, followed by a biochemical separation of substrate and product. All assays for the biochemical HTS were initially run in duplicate at a single concentration (10 uM for CYP450 assays and 25 uM for all others). […]
row,SMILES,outcome
1,CCCCCCOCCO,inactive
2,COc1ccc(S(=O)(=O)N2C(=O)[C@@](c3ccccc3OC)(N3C[C@H](O)C[C@H]3C(=O)N(C)C)c3cc(Cl)ccc32)c(OC)c1,inactive
3,CCCCCCCCCCCC(=O)OC,inactive

# System: bovine Histamine 1 Receptor (H1), gene 281231
# Assay: NVS_GPCR_bH1: NovaScreen (NVS) G Protein-Coupled Receptor Assay for bovine Histamine 1 Receptor (H1) (AID 2283246)
# Experimental: as §1, with “NVS_GPCR_bH1” for “NVS_GPCR_bNPY_NonSelective”, “cerebellar” for “hippocampal”, “48-well plate.NVS_GPCR_bH1” for “96-well plate.NVS_GPCR_bNPY_NonSelective”, “NVS_GPCR_bH1,” for “NVS_GPCR_bNPY_NonSelective,”, “HRH1.” for “NPY.”
# Binding assays used specific radioligands (tritiated, iodinated) with non-radioactive competitive displacement ligands in agonist or antagonist protocols (as indicated) and various reference compounds and inhibitors to titrate specific binding to receptors and transporters. Most enzyme assays (CYPs, kinases, phosphatases, proteases, HDACs) used recombinant protein and specific substrates (fluorescence mostly, some colorimetric and radioactive) and inhibitors, followed by a biochemical separation of substrate and product. All assays for the biochemical HTS were initially run in duplicate at a single concentration (10 uM for CYP450 assays and 25 uM for all others). Assay-chemical combinations meeting a pre-defined threshold (e.g., 30% inhibition and other criteria defined below) were then run in singleton concentration-response format with maximum concentration of 20 uM for CYPs and 50 uM for all others. Each assay was run with positive and negative controls, and concurrent controls on every plate. The follow-up (secondary) screen tested active chemical-pairs in concentration series, as well as a few additional assays not tested in the primary screen, some selected negative inactives, and several cases re-run in the concentration series for confirmatory purposes.
SMILES,outcome,AC50
C[C@]12C=CC(=O)C=C1CC[C@@H]1[C@@H]2C(=O)C[C@@]2(C)[C@H]1CC[C@]2(O)C(=O)CO,inactive,–
NC(=O)Cn1c(=O)cc(CCN2CCN(c3nccc4sccc34)CC2)c2ccc(F)cc21,–,0.777 µM (active)
Nc1ccc2c(c1)C(=O)c1ccccc1C2=O,inactive,–
